Screening data deposited in PubChem BioAssay by National Center for Advancing Translational Sciences (NCATS).
In the library only some 9% were active in any assay of this set; here they are far more common.
12-LOX inh: ALOX12 (human) lipoxygenase inhibition; Potency, µM (series often up to 108 µM), without a hit: at the top dose activity change, negative = inhibition, most hits filed as inhibitors; AID 1671190; actives 1.1% (n = 580,000); purified 12hLO, xylenol orange hydroperoxide absorbance; also: % is scaled to controls: 0 for no effect and ±100 for the full control effect
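Purified human 12hLO (150 nM final) in 25 mM Hepes, 0.01% Triton X-100, pH 7.0 was preincubated 15 min at room temperature with compound. Then 40 uM arachidonic acid was added, 30 min. Hydroperoxide was read by Fe-XO absorbance ratio 573/405 nm.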
HP1b binding inh: inhibitors of HP1-beta chromodomain binding to methylated histone tails | actives 0.56% (n = 390,000) | P83916 | AlphaScreen HP1-beta / biotin-H3K9me3 peptide binding | Potency, µM (highest dose often 114 µM), inactives show at the top dose activity change, negative = inhibition, hits mostly inhibitors | AID 540317; also: nearly all actives have a fitted effect of over 70% in size
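AlphaScreen: HP1-beta (50 nM) preformed 30 min with biotin-H3(1-18)K9me3 peptide (50 nM) in PBS pH 7.4, 0.01% Tween-20. Compound added for 30 min at RT, then streptavidin donor/nickel chelate acceptor beads (10 ug/mL) for 30 min.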
BAZ2B block: BAZ2B (human) inhibition. Q9UIF8. AlphaScreen BAZ2B-H3K14Ac peptide displacement. Potency, µM (doses to about 114 µM), without a hit: at the highest dose activity change, negative = inhibition, usual class: inhibitors. actives 4.4% (n = 360,000). AID 504333; also: % is scaled to controls: 0 for no effect and ±100 for the full control effect; nearly all actives have a fitted effect of over 60% in size
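Multi-concentration screen (max 110 uM) measuring displacement of acetylated histone H3 peptide from BAZ2B by AlphaScreen, using 50 nM protein, 50 nM peptide and 10 ug/mL streptavidin donor plus Ni-chelate acceptor beads.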
PLK1 PBD block: inhibitors of human PLK1 polo-box domain binding; P53350; AID 720504; Plk1 PBD binding of FITC phosphopeptide, fluorescence polarization; actives 2.8% (n = 360,000); Potency, µM, for the others: max response, negative = inhibition, hits mostly inhibitors; also: series mostly up to about 57 µM; % is scaled to controls: 0 for no effect and ±100 for the full control effect; nearly all actives have a fitted effect of over 65% in size
Target sequence (P53350 whole entry, looked up, the tested form may be a part): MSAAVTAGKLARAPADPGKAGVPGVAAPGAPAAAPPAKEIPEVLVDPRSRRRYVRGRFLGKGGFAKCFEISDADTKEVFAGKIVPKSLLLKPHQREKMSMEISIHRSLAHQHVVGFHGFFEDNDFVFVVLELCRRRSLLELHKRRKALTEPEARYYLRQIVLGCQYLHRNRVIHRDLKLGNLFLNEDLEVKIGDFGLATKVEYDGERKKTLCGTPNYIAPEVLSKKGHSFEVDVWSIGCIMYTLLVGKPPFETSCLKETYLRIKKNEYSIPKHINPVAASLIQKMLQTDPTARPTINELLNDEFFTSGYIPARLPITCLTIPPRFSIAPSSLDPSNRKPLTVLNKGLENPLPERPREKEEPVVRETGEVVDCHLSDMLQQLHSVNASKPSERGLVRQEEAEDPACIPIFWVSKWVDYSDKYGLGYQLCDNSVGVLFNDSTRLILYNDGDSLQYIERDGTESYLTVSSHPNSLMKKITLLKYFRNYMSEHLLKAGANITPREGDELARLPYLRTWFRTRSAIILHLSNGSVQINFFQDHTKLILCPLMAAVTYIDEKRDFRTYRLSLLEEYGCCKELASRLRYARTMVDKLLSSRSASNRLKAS
JMJD2A Tudor: blocks the human JMJD2A Tudor domain; Potency, µM (titrated, usually from 114 µM), without a hit: at the top dose activity change, negative = inhibition, usual class: inhibitors; O75164; actives 4.4% (n = 390,000); AID 504339; AlphaScreen JMJD2A-Tudor / H3K4me3 peptide binding; also: % is scaled to controls: 0 for no effect and ±100 for the full control effect; nearly all actives have a fitted effect of over 50% in size
G9a block: blocks human histone lysine methyltransferase G9a | actives 8.8% (n = 350,000) | Potency, µM (series often up to 102 µM), without a hit: at the highest dose activity, negative = inhibition, most hits filed as inhibitors | G9a H3K9 monomethylation, AlphaScreen, 2 h; also: % is scaled to controls: 0 for no effect and ±100 for the full control effect; nearly all actives have a fitted effect of over 75% in size
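Signal arises when biotinylated H3K9 peptide, once monomethylated, bridges streptavidin donor and antibody-captured acceptor beads. Enzyme at 20 nM was preincubated 15 min with test compounds; peptide 500 nM and SAM 20 uM then reacted for 2 h.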
* = called active by the depositor; ? = inconclusive; . = not tested or not shown; ! = a repeat was not active; [ ] = another dose, or the depositor's remark. Calls follow the shape of the dose curve; as a rule, active = well fitted curve in the direction sought with a large enough effect; inconclusive = small, poorly fitted or top-dose-only effect, or another doubt; inactive = no such curve, though single readings can be large; an effect the other way counts as inactive or inconclusive. Potency is read from the fitted curve at half-maximal effect.

SMILES	12-LOX inh	HP1b binding inh	BAZ2B block	PLK1 PBD block	JMJD2A Tudor	G9a block
COC(=O)c1c(-c2cccs2)csc1NC(=O)c1ccc(C)cc1	7.2%	-23.4%	?	.	-28.1%	?
O=C(COC(=O)/C=C/c1ccc(F)cc1)Nc1cccc(S(=O)(=O)N2CCCC2)c1	-3.5%	29.4%	-18.9%	3.9%	-5.1%	-5.4%
CC(C)c1ccc(O)c(NC(=O)c2cncc(Br)c2)c1	-29.2%	34.9%	11.8%	1.2%	-25.3%	39.8µM*
Cc1ccc(C2CC(=O)N3CN(Cc4ccco4)CSC3=C2C#N)cc1 (configuration not stated)	6.31µM*	?	-7.5%	26.7µM*	56.2µM*	?
CN(C)c1ccc(N=Nc2ccccc2C(=O)OCC(=O)N2CCCCCC2)cc1	-9.8%	17.8µM*	12.6µM*	31.8%	28.2µM*	8.91µM*
O=C(/C=C/c1ccncc1)c1ccc(NC(=O)c2ccccc2F)cc1	.	-1.5%[57 µM]	50.1µM*	-7.4%	56.2µM*	14.1µM*
c1ccc(CNc2ncncc2-c2ccc3c(c2)OCO3)cc1	25.1µM*	.	.	.	.	3.6%[0.501 µM]
COc1ccc(NC(=O)C(c2ccccc2F)n2c(=O)c(-c3cc4ccccc4[nH]3)nc3ccccc32)cc1 (configuration not stated)	-10.1%	.	.	12.4%	.	.
O=C1CC(c2ccc3c(c2)OCCO3)Oc2ccc([N+](=O)[O-])cc21 (configuration not stated)	-17.4%	-19.3%	-36.6%	-16.7%	-24.7%	-25.5%
CCOc1ccc(Nc2nc(NCC3CCCO3)c3ccccc3n2)cc1 (configuration not stated)	?	2.3%	31.6µM*	-7.3%	?	39.8µM*
COc1cc2nc(C3CCC3)n(NC(=O)C3CCC3)c(=O)c2cc1OC	9.1%	-12.2%	6.3%	23.8µM*	?	0.9%[59 µM]
O=C(Cc1ccc(S(=O)(=O)N2CCCC2)s1)N1CCN(c2ccccc2)CC1	0.0%	11.7%	.	-10.3%	-5.8%	?
CC1(C)OC(=O)N(c2ccccc2)C12C=Cc1cc(Br)ccc1O2 (configuration not stated)	-13.3%	23.7%	3.7%	-7.2%	-15.7%	-5.7%[12.7 µM]
CC(C)CC(=O)NC(=S)Nc1ccc(N2CCOCC2)c(Cl)c1	?	21.7%	-33.5%	-3.6%	-6.3%	11.2µM*
FC(F)(F)c1cc(Nc2ccccc2)nc(-c2ccccn2)n1	.	5.6%	-13.6%	0.0%	-28.5%	84.3%
CCOC(=O)N1CCN(C(=O)c2ccc3c(=O)n(-c4ccccc4F)c(=S)[nH]c3c2)CC1	-3.4%	77.5%	-15.2%	-13.9%	-11.7%	50.1µM*
O=C(COc1ccc(F)cc1)Nc1ccc(-c2nnc3n2CCCC3)cc1	31.6µM*	.	.	.	.	.
CC1CCN(C(=S)NC(=O)c2ccco2)CC1	-21.5%	23.3%	?	1.2%	-20.0%	.
CN1C[C@H](NC(=O)NC2CCCC2)CCC[C@@H](C(=O)NCc2cc(F)cc(F)c2)CC1=O	11.8%	.	.	.	.	.
O=C(/C=C/C=C/c1ccccc1)c1ccco1	?	-17.6%	?	-14.8%	-22.5%	50.1µM*
O=C(NC1CC1)c1nc(-c2cccnc2)c2ccccn12	6.1%[12.5 µM]	.	.	.	.	.
CCOc1cc(/C=C2\CN(CC)C/C(=C\c3ccc(O)c(OCC)c3)C2=O)ccc1O	?	-19.6%[57 µM]	50.1µM*	-7.5%	56.2µM*	28.2µM*
Nc1ccc(S(=O)(=O)Nc2ccccn2)cc1	?	23.3%	19.8%	-11.5%	-3.6%	25.1µM*!
Cc1cccc(-c2noc(CCc3ccccc3)n2)c1	-0.3%	334.0%	14.5%	-4.1%	232.4%	133.9%
Cn1ccnc1CN1CCN(CC2(O)CNCCOC2)CC1 (configuration not stated)	37.9%	.	.	.	.	.
N[C@H](C(=O)N1CCC2(CC1)C(=O)NCN2C(=O)Cc1c[nH]c2ccccc12)c1ccccc1	8.0%[6.33 µM]	.	.	.	.	.
